Experimental data: the supplement of paper PMC11732987, “Enantioselective OTUD7B fragment discovery through chemoproteomics screening and high-throughput optimisation” (Communications Chemistry, 2025)

Tests used:
Experiment in all cases: log2 ratio of Biotin-Ahx-Ub-VS probe labelling (fragment/DMSO); higher = less target engagement (more negative = stronger competition), active = hit call of the paper (q ≤ 0.05, log2 ratio ≤ -1)
Conditions in all cases: compound concentration: 200 uM; treatment time: 3 h
[1] = target: T1, ALG13 (UniProt Q9NP73)
T1 sequence (whole entry): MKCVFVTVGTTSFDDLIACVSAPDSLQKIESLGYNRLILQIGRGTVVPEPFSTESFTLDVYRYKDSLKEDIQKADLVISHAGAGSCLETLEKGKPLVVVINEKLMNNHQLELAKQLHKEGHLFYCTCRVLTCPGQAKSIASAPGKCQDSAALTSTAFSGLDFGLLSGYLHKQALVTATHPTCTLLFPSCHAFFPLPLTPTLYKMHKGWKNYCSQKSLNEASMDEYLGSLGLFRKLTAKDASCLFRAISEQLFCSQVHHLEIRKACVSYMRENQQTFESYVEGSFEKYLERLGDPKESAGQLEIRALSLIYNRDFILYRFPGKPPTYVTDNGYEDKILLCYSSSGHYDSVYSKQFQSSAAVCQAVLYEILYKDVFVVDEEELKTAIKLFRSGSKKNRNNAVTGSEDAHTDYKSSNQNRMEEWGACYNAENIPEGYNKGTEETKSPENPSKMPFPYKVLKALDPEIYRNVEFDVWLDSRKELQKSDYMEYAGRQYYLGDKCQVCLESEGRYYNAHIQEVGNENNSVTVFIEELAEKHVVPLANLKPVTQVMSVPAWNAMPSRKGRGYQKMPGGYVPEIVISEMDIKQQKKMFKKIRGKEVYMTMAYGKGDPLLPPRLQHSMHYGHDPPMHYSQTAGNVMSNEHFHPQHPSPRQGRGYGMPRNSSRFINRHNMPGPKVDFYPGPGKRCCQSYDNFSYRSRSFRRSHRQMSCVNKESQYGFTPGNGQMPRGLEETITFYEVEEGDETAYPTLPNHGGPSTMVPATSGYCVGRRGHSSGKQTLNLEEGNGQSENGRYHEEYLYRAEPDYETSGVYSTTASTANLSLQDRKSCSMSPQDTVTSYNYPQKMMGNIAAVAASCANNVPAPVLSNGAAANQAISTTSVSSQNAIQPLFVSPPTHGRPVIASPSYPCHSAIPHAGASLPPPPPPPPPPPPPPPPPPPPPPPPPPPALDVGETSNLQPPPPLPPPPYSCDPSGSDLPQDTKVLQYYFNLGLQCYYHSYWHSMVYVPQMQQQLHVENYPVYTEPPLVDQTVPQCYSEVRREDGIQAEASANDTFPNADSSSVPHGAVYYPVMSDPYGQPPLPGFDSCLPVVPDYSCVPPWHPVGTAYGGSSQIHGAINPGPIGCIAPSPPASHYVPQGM
Outline: (§1)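 Global-median-normalised Spectronaut label-free quantities were compared by unpaired t-test, and values are average log2 ratios of fragment over vehicle. Only proteins with ≥2 unique peptides were used. HEK293T lysate (495 µg per sample) was treated in triplicate with fragment at 200 µM or vehicle for 3 h and then with Biotin-Ahx-Ub-VS at 0.5 µM final for 1 h. Labelled DUBs were then NeutrAvidin-enriched, digested with LysC and trypsin, and run by diaPASEF LC-MS/MS.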

[2] = target: ATXN3 (UniProt P54252)
Outline: as §1

[3] = target: T2, BAP1 (UniProt Q92560)
T2 sequence (whole entry): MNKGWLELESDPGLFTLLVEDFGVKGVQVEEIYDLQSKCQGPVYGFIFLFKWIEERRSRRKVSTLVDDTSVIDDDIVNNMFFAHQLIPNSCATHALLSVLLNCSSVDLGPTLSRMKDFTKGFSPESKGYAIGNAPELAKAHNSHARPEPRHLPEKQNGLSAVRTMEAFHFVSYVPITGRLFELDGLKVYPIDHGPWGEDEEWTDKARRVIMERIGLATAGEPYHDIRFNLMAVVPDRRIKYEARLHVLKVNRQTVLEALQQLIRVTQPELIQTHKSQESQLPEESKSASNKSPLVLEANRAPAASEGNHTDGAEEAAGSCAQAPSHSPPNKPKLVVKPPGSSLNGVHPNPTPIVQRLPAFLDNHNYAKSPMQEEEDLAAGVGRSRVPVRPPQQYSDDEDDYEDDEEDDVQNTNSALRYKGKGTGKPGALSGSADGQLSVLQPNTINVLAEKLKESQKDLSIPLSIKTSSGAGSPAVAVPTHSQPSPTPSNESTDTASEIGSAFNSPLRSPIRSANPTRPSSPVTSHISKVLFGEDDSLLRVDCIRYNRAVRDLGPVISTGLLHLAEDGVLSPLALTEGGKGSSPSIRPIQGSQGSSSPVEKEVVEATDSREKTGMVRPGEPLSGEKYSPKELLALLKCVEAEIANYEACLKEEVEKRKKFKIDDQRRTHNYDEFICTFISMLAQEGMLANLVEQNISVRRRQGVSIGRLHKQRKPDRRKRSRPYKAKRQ
Outline: as §1

[4] = target: EIF3F (UniProt O00303)
Outline: as §1

[5] = target: EIF3H (UniProt O15372)
Outline: as §1

[6] = target: T3, FAM105A (UniProt Q9NUU6)
T3 sequence (whole entry): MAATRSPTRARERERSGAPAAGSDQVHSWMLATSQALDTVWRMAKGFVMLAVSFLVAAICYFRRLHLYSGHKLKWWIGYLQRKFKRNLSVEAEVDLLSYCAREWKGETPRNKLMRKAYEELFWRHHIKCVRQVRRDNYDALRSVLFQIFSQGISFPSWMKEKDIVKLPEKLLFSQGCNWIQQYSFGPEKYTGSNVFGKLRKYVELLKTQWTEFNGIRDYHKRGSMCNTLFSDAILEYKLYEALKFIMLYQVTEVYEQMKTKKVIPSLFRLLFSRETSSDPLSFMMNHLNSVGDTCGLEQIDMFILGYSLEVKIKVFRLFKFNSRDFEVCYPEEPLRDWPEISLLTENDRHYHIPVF
Outline: as §1

[7] = target: OTUB1 (UniProt Q96FW1)
Outline: as §1

[8] = target: T4, OTUD4 (UniProt Q01804)
T4 sequence (whole entry): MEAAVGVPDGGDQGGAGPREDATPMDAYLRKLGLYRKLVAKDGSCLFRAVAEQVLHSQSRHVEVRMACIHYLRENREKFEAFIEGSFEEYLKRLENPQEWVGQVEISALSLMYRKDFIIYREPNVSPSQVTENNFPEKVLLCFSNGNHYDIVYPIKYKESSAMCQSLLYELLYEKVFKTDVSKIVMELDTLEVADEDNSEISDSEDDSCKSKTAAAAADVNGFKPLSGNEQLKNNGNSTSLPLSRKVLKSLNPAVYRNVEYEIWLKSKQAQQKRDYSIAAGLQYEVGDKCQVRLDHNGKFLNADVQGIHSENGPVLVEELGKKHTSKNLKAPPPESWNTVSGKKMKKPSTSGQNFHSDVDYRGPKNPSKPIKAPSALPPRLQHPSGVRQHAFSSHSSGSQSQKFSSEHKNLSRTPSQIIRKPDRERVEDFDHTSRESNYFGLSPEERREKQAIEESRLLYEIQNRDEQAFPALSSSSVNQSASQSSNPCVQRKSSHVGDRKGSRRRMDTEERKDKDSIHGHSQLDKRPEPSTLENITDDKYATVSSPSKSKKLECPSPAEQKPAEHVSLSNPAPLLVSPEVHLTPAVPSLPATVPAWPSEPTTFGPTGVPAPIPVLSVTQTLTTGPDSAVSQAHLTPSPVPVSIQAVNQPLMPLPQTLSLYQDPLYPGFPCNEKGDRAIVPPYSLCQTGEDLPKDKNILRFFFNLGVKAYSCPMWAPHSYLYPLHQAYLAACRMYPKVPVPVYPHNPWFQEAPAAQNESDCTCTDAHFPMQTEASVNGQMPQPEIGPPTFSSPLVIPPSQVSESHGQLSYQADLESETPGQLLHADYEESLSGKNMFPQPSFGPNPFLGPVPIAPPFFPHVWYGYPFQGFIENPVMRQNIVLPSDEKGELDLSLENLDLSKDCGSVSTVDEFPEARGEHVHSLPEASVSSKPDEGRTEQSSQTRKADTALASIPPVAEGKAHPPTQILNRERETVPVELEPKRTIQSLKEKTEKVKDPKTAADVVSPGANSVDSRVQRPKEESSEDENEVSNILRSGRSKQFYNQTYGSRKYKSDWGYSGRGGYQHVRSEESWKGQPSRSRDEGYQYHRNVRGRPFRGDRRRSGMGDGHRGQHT
Outline: as §1

[9] = target: T5, OTUD5 (UniProt Q96G74)
T5 sequence (whole entry): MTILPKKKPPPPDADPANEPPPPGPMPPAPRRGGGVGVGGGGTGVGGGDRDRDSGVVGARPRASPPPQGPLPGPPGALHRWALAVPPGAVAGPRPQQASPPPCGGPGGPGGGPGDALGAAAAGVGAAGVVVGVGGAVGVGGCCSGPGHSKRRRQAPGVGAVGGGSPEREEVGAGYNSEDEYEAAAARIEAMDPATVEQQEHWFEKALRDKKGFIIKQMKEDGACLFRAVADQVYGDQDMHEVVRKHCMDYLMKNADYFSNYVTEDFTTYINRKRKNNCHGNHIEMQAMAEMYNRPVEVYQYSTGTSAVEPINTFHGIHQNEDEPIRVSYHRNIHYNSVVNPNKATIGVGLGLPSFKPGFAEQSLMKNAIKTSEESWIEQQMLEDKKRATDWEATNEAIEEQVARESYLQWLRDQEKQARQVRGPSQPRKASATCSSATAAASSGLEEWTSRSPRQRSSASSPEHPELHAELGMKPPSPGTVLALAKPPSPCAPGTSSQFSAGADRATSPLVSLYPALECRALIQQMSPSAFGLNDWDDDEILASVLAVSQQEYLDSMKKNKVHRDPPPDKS
Outline: as §1

Measured: log2 ratio of Biotin-Ahx-Ub-VS probe labelling

ATXN3, sequence (P54252 whole entry): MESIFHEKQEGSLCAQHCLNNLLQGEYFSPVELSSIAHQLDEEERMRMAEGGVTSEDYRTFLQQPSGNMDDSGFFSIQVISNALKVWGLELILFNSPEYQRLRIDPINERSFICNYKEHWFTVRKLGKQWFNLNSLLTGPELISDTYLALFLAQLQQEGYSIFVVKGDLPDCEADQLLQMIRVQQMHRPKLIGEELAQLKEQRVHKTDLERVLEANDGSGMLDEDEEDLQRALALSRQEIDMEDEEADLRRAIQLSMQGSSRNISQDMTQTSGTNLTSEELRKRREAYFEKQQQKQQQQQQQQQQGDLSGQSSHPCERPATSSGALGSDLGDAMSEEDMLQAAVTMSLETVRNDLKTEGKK
EIF3F, sequence (O00303 whole entry): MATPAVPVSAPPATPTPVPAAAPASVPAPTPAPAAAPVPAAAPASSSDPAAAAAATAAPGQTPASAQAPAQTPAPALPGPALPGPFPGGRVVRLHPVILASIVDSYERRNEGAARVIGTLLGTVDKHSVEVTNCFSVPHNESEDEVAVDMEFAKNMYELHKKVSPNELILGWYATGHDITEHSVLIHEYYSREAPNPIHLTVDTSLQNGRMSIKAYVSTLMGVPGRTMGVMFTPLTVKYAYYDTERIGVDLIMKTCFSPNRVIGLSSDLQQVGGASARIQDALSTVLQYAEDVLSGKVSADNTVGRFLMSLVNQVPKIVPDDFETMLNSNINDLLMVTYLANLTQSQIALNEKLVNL
OTUB1, sequence (Q96FW1 whole entry): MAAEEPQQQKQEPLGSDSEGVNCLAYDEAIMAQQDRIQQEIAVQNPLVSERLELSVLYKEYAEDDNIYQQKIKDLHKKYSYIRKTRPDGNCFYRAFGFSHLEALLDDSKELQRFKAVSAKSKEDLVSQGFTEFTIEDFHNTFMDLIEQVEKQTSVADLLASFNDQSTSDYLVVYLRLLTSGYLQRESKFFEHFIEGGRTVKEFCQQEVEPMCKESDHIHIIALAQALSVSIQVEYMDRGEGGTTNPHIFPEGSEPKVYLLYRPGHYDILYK
EIF3H, sequence (O15372 whole entry): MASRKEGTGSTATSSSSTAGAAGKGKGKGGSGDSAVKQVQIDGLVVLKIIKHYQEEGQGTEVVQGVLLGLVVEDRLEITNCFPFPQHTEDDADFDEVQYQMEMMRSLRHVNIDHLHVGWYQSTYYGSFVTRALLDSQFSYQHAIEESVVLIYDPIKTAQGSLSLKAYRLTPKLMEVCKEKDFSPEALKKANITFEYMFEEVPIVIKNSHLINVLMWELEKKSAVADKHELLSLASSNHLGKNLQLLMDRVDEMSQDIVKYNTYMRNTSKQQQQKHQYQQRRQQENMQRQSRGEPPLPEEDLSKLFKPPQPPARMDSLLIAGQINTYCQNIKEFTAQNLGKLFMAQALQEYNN

Cc1ccc(N(C(=O)CCl)C2C=CS(=O)(=O)C2)cc1 (centres undefined)
inactive: [1] -0.425 | [2] 0.116 | [3] -0.0645 | [4] -0.128 | [5] -0.276 | [6] 0.167 | [7] -0.0537 | [8] 0.0564 | [9] -0.00864
